Reference: the supplement of paper PMC12494721
Structures can show the parent of a compound that is named as a salt.

test system: Klebsiella aerogenes DSM 30053; assay: fold change of Putrescine concentration vs plate DMSO controls (fold change (ratio)); higher = more amine produced, active = hit call of the paper (significant change in both replicates, either direction); settings: incubation time: 27 h, anaerobic, 37 °C;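 for the amine columns active = adjusted P below 0.05 in both replicates with a change the same way and a mean fold change under 0.8 or over 1.25; inactive = the rest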
How it was run: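 Amine values are fold changes relative to DMSO-only wells on the same plate. They derive from 27 h, 37 °C anaerobic mGAM cultures of four gut bacterial strains in 80 µL wells, dosed at 20 µM final, or 50 µM final for sweeteners. Extraction of the whole culture, LC–triple-quadrupole MS in dynamic MRM mode, external calibration curves and within-batch drift correction were used, with 2 biological replicates averaged.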

**Q.** Which “fold change of Putrescine concentration” value does the source give for `CCCCCCCCCCCCCCCCCCCCCC(=O)Nc1ccn([C@@H]2O[C@H](CO)[C@@H](O)[C@@H]2O)c(=O)n1` [Enocitabine] (20 µM) here?
**A.** Its value is 1.01 (inactive).

**Q.** How did the “fold change of Putrescine concentration” value turn out when `COCC1=C(C(=O)OC(C)OC(=O)OC(C)C)N2C(=O)[C@@H](NC(=O)/C(=N\OC)c3csc(N)n3)[C@H]2SC1` (some centres undefined) [Cefpodoxime proxetil] (20 µM) was run?
**A.** Its value is 1.03 (inactive).

**Q.** Which “fold change of Putrescine concentration” value does the source give for `COc1cccc2c1C(=O)c1c(O)c3c(c(O)c1C2=O)C[C@@](O)(C(=O)CO)C[C@@H]3O[C@H]1C[C@H](N)[C@@H](O)[C@H](C)O1` [Epirubicin hydrochloride] (20 µM) here?
**A.** The value was 0.998 (inactive).

**Q.** With `CN1CCCN(C(c2ccccc2)c2ccc(Cl)cc2)CC1` (centres undefined) [Homochlorcyclizine dihydrochloride] (20 µM) as the compound, how does the “fold change of Putrescine concentration” value read?
**A.** Its value is 1.01 (inactive).

**Q.** For `COc1ccc(/C=C/C(=O)Nc2ccccc2C(=O)O)cc1OC` [Tranilast] (20 µM), which “fold change of Putrescine concentration” value is on record?
**A.** Its value is 0.994 (inactive).

**Q.** For `CC(C)Nc1ncccn1` [Isaxonine] (20 µM), which “fold change of Putrescine concentration” value is on record?
**A.** Its value is 1.04 (inactive).

**Q.** With `CC(=O)N[C@@H](CS)C(=O)O` [Acetylcysteine] (20 µM) as the compound, how does the “fold change of Putrescine concentration” value read?
**A.** The value was 1.02 (inactive).

**Q.** How did the “fold change of Putrescine concentration” value turn out when `C=C1C[C@@]23CC[C@H]4[C@@](C)(CCC[C@@]4(C)C(=O)O[C@@H]4O[C@H](CO)[C@@H](O)[C@H](O)[C@H]4O)[C@@H]2CC[C@]1(O[C@@H]1O[C@H](CO)[C@@H](O)[C@H](O)[C@H]1O[C@@H]1O[C@H](CO)[C@@H](O)[C@H](O)[C@H]1O)C3` [Stevioside] (50 µM) was run?
**A.** The value was 0.863 (inactive).

**Q.** Which “fold change of Putrescine concentration” value does the source give for `Nc1ccc(S(=O)(=O)Nc2nccs2)cc1` [Sulfathiazole] (20 µM) here?
**A.** Its value is 1.02 (inactive).

**Q.** `CC(=O)OCC(=O)[C@@]1(O)CC[C@H]2[C@@H]3CCC4=CC(=O)C=C[C@]4(C)[C@@]3(F)[C@@H](O)C[C@@]21C` [Isoflupredone acetate] (20 µM) was tested. Which “fold change of Putrescine concentration” value did it give?
**A.** The value was 1.03 (inactive).

**Q.** `CC(=O)CCCCn1c(=O)c2c(ncn2C)n(C)c1=O` [Pentoxifylline] (20 µM) was tested. Which “fold change of Putrescine concentration” value did it give?
**A.** Its value is 1.02 (inactive).

**Q.** Which “fold change of Putrescine concentration” value does the source give for `CCN(CC)CCOC(=O)C1(C2CCCCC2)CCCCC1` [Dicyclomine hydrochloride] (20 µM) here?
**A.** The value was 1.01 (inactive).

**Q.** `CC(=O)OCC(=O)[C@@]1(O)[C@H](C)C[C@H]2[C@@H]3CCC4=CC(=O)C=C[C@]4(C)[C@@]3(F)[C@@H](O)C[C@@]21C` [Dexamethasone acetate] (20 µM) was tested. Which “fold change of Putrescine concentration” value did it give?
**A.** The value was 1.02 (inactive).

**Q.** How did the “fold change of Putrescine concentration” value turn out when `Cc1nc2n(c(=O)c1CCN1CCC(c3noc4cc(F)ccc34)CC1)CCCC2O` (centres undefined) [Paliperidone] (20 µM) was run?
**A.** Its value is 1.02 (inactive).

**Q.** With `O=C(Nc1cccc2c(=O)cc(-c3nnn[nH]3)oc12)c1ccc(OCCCCc2ccccc2)cc1` [Pranlukast] (20 µM) as the compound, how does the “fold change of Putrescine concentration” value read?
**A.** Its value is 1.01 (inactive).

**Q.** Which “fold change of Putrescine concentration” value does the source give for `CCC(Cc1c(I)cc(I)c(N)c1I)C(=O)O` (centres undefined) [Iopanoic acid] (20 µM) here?
**A.** The value was 0.994 (inactive).

**Q.** For `C/C(=C\C(=O)OCCCCCCCCC(=O)O)C[C@@H]1OC[C@H](C[C@@H]2O[C@H]2[C@@H](C)[C@H](C)O)[C@@H](O)[C@H]1O` [Mupirocin] (20 µM), which “fold change of Putrescine concentration” value is on record?
**A.** Its value is 0.7 (active).

**Q.** With `CC(Oc1c(Cl)cccc1Cl)C1=NCCN1` (centres undefined) [Lofexidine] (20 µM) as the compound, how does the “fold change of Putrescine concentration” value read?
**A.** The value was 0.993 (inactive).

**Q.** How did the “fold change of Putrescine concentration” value turn out when `CCOc1ccc(NC(=O)CC(C)O)cc1` (centres undefined) [Bucetin] (20 µM) was run?
**A.** The value was 1.01 (inactive).

**Q.** For `CN(C)CCc1c[nH]c2ccc(Cn3cncn3)cc12` [Rizatriptan benzoate] (20 µM), which “fold change of Putrescine concentration” value is on record?
**A.** The value was 1.01 (inactive).

**Q.** Which “fold change of Putrescine concentration” value does the source give for `CC(C)OC(=O)C(C(=O)OC(C)C)=C1SC=CS1` [Malotilate] (20 µM) here?
**A.** The value was 1.04 (inactive).

**Q.** Which “fold change of Putrescine concentration” value does the source give for `CC1CS(=O)(=O)CCN1/N=C/c1ccc([N+](=O)[O-])o1` (centres undefined) [Nifurtimox] (20 µM) here?
**A.** The value was 0.949 (inactive).

**Q.** `CC(=O)OCC(=O)[C@@]12OC3(CCCC3)O[C@@H]1C[C@H]1[C@@H]3CCC4=CC(=O)C=C[C@]4(C)[C@@]3(F)[C@@H](O)C[C@@]12C` [Amcinonide] (20 µM) was tested. Which “fold change of Putrescine concentration” value did it give?
**A.** The value was 0.999 (inactive).

**Q.** `OC[C@H]1O[C@@H](c2ccc(Cl)c(Cc3ccc(O[C@H]4CCOC4)cc3)c2)[C@H](O)[C@@H](O)[C@@H]1O` [Empagliflozin] (20 µM) was tested. Which “fold change of Putrescine concentration” value did it give?
**A.** The value was 0.986 (inactive).

**Q.** How did the “fold change of Putrescine concentration” value turn out when `CC(CN(C)C)CN1c2ccccc2Sc2ccccc21` (centres undefined) [Trimeprazine tartrate] (20 µM) was run?
**A.** Its value is 1 (inactive).

**Q.** With `CCC(=O)O[C@]1(C(=O)SCF)[C@H](C)C[C@H]2[C@@H]3C[C@H](F)C4=CC(=O)C=C[C@]4(C)[C@@]3(F)[C@@H](O)C[C@@]21C` [Fluticasone propionate] (20 µM) as the compound, how does the “fold change of Putrescine concentration” value read?
**A.** The value was 1.01 (inactive).

**Q.** Which “fold change of Putrescine concentration” value does the source give for `OC[C@H]1O[C@@H](n2cnc3cncnc32)[C@H](O)[C@@H]1O` [Nebularine] (20 µM) here?
**A.** Its value is 1.01 (inactive).

**Q.** With `C=C1[C@H](CO)[C@@H](O)C[C@@H]1n1cnc2c(=O)[nH]c(N)nc21` [Entecavir] (20 µM) as the compound, how does the “fold change of Putrescine concentration” value read?
**A.** The value was 1 (inactive).

**Q.** Which “fold change of Putrescine concentration” value does the source give for `O=C1CN(/N=C/c2ccc(-c3ccc([N+](=O)[O-])cc3)o2)C(=O)N1` [Dantrolene sodium salt] (20 µM) here?
**A.** The value was 0.979 (inactive).

**Q.** With `CN1CCCN=C1/C=C/c1cccs1` [Pyrantel tartrate] (20 µM) as the compound, how does the “fold change of Putrescine concentration” value read?
**A.** Its value is 1 (inactive).

**Q.** `C[C@H](CCc1ccccc1)NC[C@H](O)c1ccc(O)c(C(N)=O)c1` [Dilevalol] (20 µM) was tested. Which “fold change of Putrescine concentration” value did it give?
**A.** The value was 1.01 (inactive).

**Q.** Which “fold change of Putrescine concentration” value does the source give for `CN1CCC(=C2c3ccccc3CCc3sccc32)CC1` [Pizotifen malate] (20 µM) here?
**A.** Its value is 1.01 (inactive).

**Q.** For `CCOC(=O)c1ccc(C#Cc2ccc3c(c2)C(C)(C)CCS3)nc1` [Tazarotene] (20 µM), which “fold change of Putrescine concentration” value is on record?
**A.** Its value is 0.977 (inactive).

**Q.** How did the “fold change of Putrescine concentration” value turn out when `CCC(=O)OCC(=O)[C@@]1(OC(=O)CC)[C@@H](C)C[C@H]2[C@@H]3CCC4=CC(=O)C=C[C@]4(C)[C@@]3(Cl)[C@@H](O)C[C@@]21C` [Beclomethasone dipropionate] (20 µM) was run?
**A.** Its value is 1.01 (inactive).

**Q.** How did the “fold change of Putrescine concentration” value turn out when `CC1=NN(c2ccccc2)C(=O)C1` [Edaravone] (20 µM) was run?
**A.** The value was 1.02 (inactive).

**Q.** For `CO/N=C(\C(=O)N[C@@H]1C(=O)N2C(C(=O)OCOC(=O)C(C)(C)C)=C(/C=C\c3scnc3C)CS[C@H]12)c1csc(N)n1` [Cefditoren Pivoxil] (20 µM), which “fold change of Putrescine concentration” value is on record?
**A.** The value was 1.12 (inactive).

**Q.** How did the “fold change of Putrescine concentration” value turn out when `Nc1ncnc2c1ncn2[C@@H]1O[C@H](CO)[C@@H](O)[C@@H]1O` [Vidarabine] (20 µM) was run?
**A.** Its value is 1.02 (inactive).

**Q.** With `O=C(O)c1ccccc1Nc1cccc(C(F)(F)F)c1` [Flufenamic acid] (20 µM) as the compound, how does the “fold change of Putrescine concentration” value read?
**A.** Its value is 1.02 (inactive).

**Q.** With `CCc1ccc(CCOc2ccc(CC3SC(=O)NC3=O)cc2)nc1` (centres undefined) [Pioglitazone] (20 µM) as the compound, how does the “fold change of Putrescine concentration” value read?
**A.** The value was 1.01 (inactive).
